Shown are actives, neighbours in structure and some others; about 7.8% of the full set was active somewhere.
PostGolgi yeast – growth inhibition of a yeast mutant, post-Golgi transport screen | post-Golgi transport phenotypic cell assay | inhibition, % at 10 µM | actives 0.9% (n = 98,000);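 further: yeast cells grown in 1536-well plates; yeast grown about 18 h at 30C before absorbance read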
PostGolgi ctrl – growth of the yeast control strain, post-Golgi counter-screen | efflux-deficient yeast background strain, growth absorbance A615, 16 h | inhibition, % at 10 µM | actives 5% (n = 98,000) | AID 738
Cav3 T inh – blocks human Cav3.2 T-type calcium channel | O95180 | Cav3.2-expressing cells, Fluo-4 calcium fluorescence FDSS; active compounds read low | B-score at 10 µM | actives 4% (n = 100,000);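 active means single-dose well whose peak fluorescence ratio is a statistical outlier from its plate by either plate-standardised score or position-corrected B-score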
sEH inh – soluble epoxide hydrolase (human) inhibition | P34913 | recombinant human sEH enzymatic activity assay | AID 707 | actives 0.34% (n = 91,000) | inhibition, % at 2 µM; in the data active means inhibition above about 80%
sEH act – increases human soluble epoxide hydrolase activity; actives 0.04% (n = 91,000); purified human sEH enzymatic activity, activator screen; P34913; AID 717; activation, % at 2 µM; in the data active means activation above about 37%
Active calls of the source: *; . = not tested or not shown. Unless noted, no stated cut-off is given here; in the data, active means inhibition above about 30%; inactive means the rest.

SMILES	PostGolgi yeast	PostGolgi ctrl	Cav3 T inh	sEH inh	sEH act
O=C(N/C(=C/c1ccc(Cl)cc1)c1nc2ccccc2[nH]1)c1ccco1	23	-3	.	-5	8
C#CCOCCOCCOCCNc1nc(N2CCN(C(=O)[C@H](CCC(=O)O)n3cc(C(N)[C@H](C)CC)nn3)CC2)nc(N2CCN(C(=O)[C@H](CCC(=O)O)n3cc(C(N)[C@H](C)CC)nn3)CC2)n1 (stereo not given in full)	.	.	0.14	.	.
CCNC(=O)CN(CCc1ccccc1)S(C)(=O)=O	-7	7	-0.093	-14	12
O=C(Nc1ccccc1C(=O)O)c1ccc(Br)o1	-1	2	.	6	-5
O=C(Cn1c(=O)n(Cc2ccco2)c(=O)c2c3c(sc21)CCCCC3)c1ccccc1	-3	4	-1.9	2	0
N#CC1=C(N)NC(SCC(=O)Nc2ccc(Br)cc2)=C(C#N)C12CCCCC2	-8	-9	-6.5*	42	-43
CC(C)c1noc2ncc(C(=O)c3cc(Cl)cc(Cl)c3O)cc12	-13	12	-6.5*	0	2
CC(=O)Nc1ccc(-c2cc(-c3ccc(NC(C)=O)cc3)nc(-c3ccccc3)n2)cc1	-7	7	-0.36	4	-6
O=C(CSc1nn(-c2ccc(F)cc2)c(=S)s1)N1CCN(C(=O)c2ccco2)CC1	5	21	-0.89	.	.
CC(C)CN1C(=S)SC(C)(C)C1n1oc(=O)n(-c2ccc(Cl)cc2)c1=O (stereo not given)	17	13	-4.1*	17	-17
O=C(/C=C/c1ccccc1)NC(=S)NNC(=O)Cc1cccs1	.	.	-4.1*	2	-2
CC(NC(=O)CSc1nnc(-c2cccc(S(=O)(=O)N3CCCCC3)c2)o1)C12CC3CC(CC(C3)C1)C2 (stereo not given)	2	7	-7*	93*	-93
Cc1c(C(=O)NCC2COc3ccccc3O2)oc2ccc(S(=O)(=O)N(C)C3CCCCC3)cc12 (stereo not given)	9	5	-4.3*	-9	6
Cc1nnsc1C(=O)NC(C)C12CC3CC(CC(C3)C1)C2 (stereo not given)	0	6	-0.038	-8	8
Cc1[nH]c(=O)c(C(=O)/C=C/c2ccccc2F)c2c1CCCC2	3	30*	0.99	-9	10
CCCCCCCCN1[C@@H](CC(=O)O)c2ccc(C(F)(F)F)cc2S1(=O)=O	.	.	-1.2	.	.
CC(C)CNC(=S)NC(=O)c1ccc([N+](=O)[O-])cc1	-1	32*	-0.084	5	-3
O=C(OCn1ncc(Cl)c(Cl)c1=O)c1ccc(C(F)(F)F)cc1	109*	68*	1.6	9	-6
COCCNC(=O)CN1CCC(n2c(C)nc3cc(C(F)(F)F)ccc32)CC1	1	5	2.1	.	.
O=S1(=O)C=C(Sc2nc3ccccc3s2)c2ccccc21	89*	31*	1.7	.	.
C=CCOc1nc(-c2ccncc2)nc2ccccc12	17	48*	-2.5	-9	8
COc1ccc(C(=O)/C(=C\c2ccco2)N2C=CC=CC2=C(C#N)C#N)cc1	28	30	-6.8*	11	-11
COc1ccc(-c2nnc(SCC(=O)Nc3sc4c(c3C#N)CCCC4)n2-c2ccccc2)cc1	.	.	-0.74	-4	4
CC(C)C(=O)NCCSc1c[nH]c2ccccc12	3	5	2.8	41	-40
Cn1c(=O)[nH]c(=O)c2[nH]c(CN3CCN(C(=O)c4ccco4)CC3)nc21	8	3	0.4	2	-1
SMILES	PostGolgi yeast	PostGolgi ctrl	Cav3 T inh	sEH inh	sEH act
CC(=O)N1CCC2(CC1)CC(=O)c1cc(Cl)ccc1O2	.	.	0.47	.	.
Cc1ccc(NC2OC(CO)C(O)C(O)C2O)cc1 (stereo not given)	0	4	0.27	-13	14
COc1cccc(NC(=O)c2ccccc2-c2nc(-c3ccc(F)cc3)no2)c1	25	56*	-1.1	4	-3
Nc1cc(-c2ccc(Cl)cc2)nn1S(=O)(=O)c1cccc2nsnc12	58*	66*	-6.4*	0	-2
COc1ccc(C2C(C(C)=O)=C(C)N=c3s/c(=C\c4cc(C)n(C)c4C)c(=O)n32)c(OC)c1 (stereo not given)	2	14	-5*	10	-9
COC(=O)C(NC(=O)COc1ccccc1)(Nc1nc2c(s1)CCCC2)C(F)(F)F (stereo not given)	.	.	-6.3*	-13	12
OC(CSc1c(Cl)cccc1Cl)CN1CCN(c2ccccc2F)CC1 (stereo not given)	-2	26	-2.6	5	-7
O=C(CSc1nnc(CNc2ccc(F)cc2)o1)N1c2ccccc2Sc2ccccc21	11	50*	-5.5*	4	-6
COc1ccc(C(c2nnnn2CC2CCCO2)N2CCN(c3cccc(C)c3C)CC2)cc1 (stereo not given)	2	7	-3.7*	2	-1
COc1cccc(N2CCN(c3ncnc4c3[nH]c3ccc(F)cc34)CC2C)c1 (stereo not given)	66*	96*	-6.1*	-2	3
CCO[C@@H]1OC(C(=O)NC2CC2)=C[C@H](c2coc3ccccc3c2=O)[C@H]1CCCO	.	.	-0.029	.	.
Cc1ccc(/C=N/N2CCN(Cc3ccc(Cl)cc3)CC2)o1	4	2	-0.5	1	-4
COc1ccc(C(c2c[nH]c3ccccc23)c2c[nH]c3ccccc23)cc1O	-2	54*	-0.048	-14	11
Cc1ccc2c(CC(=O)Nc3nc(C)cs3)coc2c1	-1	-1	-6.8*	11	-10
c1cnc2ccc(C(c3nnnn3C3CCCCC3)N3CCCCC3)cc2c1 (stereo not given)	.	.	-4.7*	14	-14
Cc1ccc(-c2nnn(CC(=O)N(Cc3cccs3)C(C(=O)NC3CCCC3)c3ccncc3)n2)cc1 (stereo not given)	.	.	-1.5	-3	6
Cc1ccc(Nc2nc(Cl)nc(N(C)C#N)n2)cc1	13	3	4*	7	-4
O=C(O)c1ccccc1N/N=C\c1ccnc2ccccc12	-10	31*	0.065	-3	4
CS(=O)(=O)Nc1ccc(C(=O)NC2CCCC2)cc1	-2	19	0.59	-1	0
O=C(NCCc1csc(-c2ccccc2)n1)c1ccc(Br)o1	-6	35*	-3.3	.	.
COC(=O)C(NC(=O)c1ccccc1)(Nc1nc(C)cs1)C(F)(F)F (stereo not given)	-9	-1	0.82	.	.
O=C(NCc1ccc(F)cc1)c1cc2c(s1)CCCC2	9	0	-6.3*	30	-30
Cc1ccc(Oc2nccc(-c3ccc(Cl)cc3)n2)cc1	7	5	0.73	-7	5
O=C(CSc1nc2c(c(=O)n1-c1ccc(Br)cc1)SCC2)Nc1nccs1	-22	6	.	-45	47*
COc1ccc(CN(C(=O)CSc2nnc(-c3ccccc3C)o2)c2ccc(F)cc2)cc1	.	.	-4.7*	-1	4
Fc1ccc(NCc2nnc(SCc3nnc(-c4ccccc4)o3)n2Cc2ccccc2)cc1	46*	30	-8.3*	-10	10
CCSc1nnc(NC(=O)NCC(F)(F)F)s1	45*	-4	-0.0015	.	.
CC(=O)c1cccc(NC(=S)NC(=O)CC(C)(C)C)c1	5	10	0.061	-9	11
c1ccc(Cn2nnnc2C(c2ccccc2)N2CCN(c3nc4ccccc4s3)CC2)cc1 (stereo not given)	-1	1	-0.035	10	-10

Screens (PubChem BioAssay)
